Molecules are shown by their SMILES. The source made the active and inactive calls. Unless noted, no rule for the calls is given here.

A short description of test [1]: compounds binding Alexa647 anti-His antibody – biochemical, small-molecule microarray, 635 nm fluorescence, artefact control for SMM control protein annotation, primary screen (AID 1128).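 Also: score merges feature fluorescence with signal-to-noise for each printed compound spot.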 The settings on record: higher = more signal.
For test [2], the system named is Human papillomavirus type 1a E7 protein (residues 1-88). The experiment in a line: HPV1a E7 small-molecule binders, primary screen, biochemical, small-molecule microarray, residues 1-88, 635 nm (AID 1129). The settings on record: small-molecule microarray binding, fluorescence 635 nm; higher = more signal.
Test [3] addresses Focal adhesion kinase 1 (Homo sapiens) (UniProt Q05397). The experiment in a line: PTK2 protein binding on printed compound slides – biochemical, small-molecule microarray, 635/667 nm fluorescence, BSA, DTT, primary screen (AID 1130).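 Also: composite of spot emission at 667 nm and signal to noise over triplicate slides.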 The settings on record: 635 nm fluorescence, higher = more signal.
Test [4] has as its system Fibrinogen (Alexa647-labelled). The experiment in a line: Alexa647-fibrinogen binding to printed small molecules – biochemical, small-molecule microarray, 635/667 nm fluorescence, artefact control for SMM control-protein annotation, profiling panel (AID 1131).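 Also: z-score merges 667 nm fluorescence with per-spot signal-to-noise over triplicate slides.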 As to conditions: fibrinogen-A647 binding fluorescence, higher = more signal.
Test [5] concerns the target Follistatin (Homo sapiens) (UniProt P19883). The experiment in a line: FST protein binding to printed compounds – biochemical, small-molecule microarray, 635/667 nm fluorescence, primary screen (AID 1132). As to conditions: 635 nm fluorescence, higher = more signal.
The target in test [6] is Fibroblast growth factor 2 (Homo sapiens) (UniProt P09038). The experiment in a line: basic fibroblast growth factor binding to printed compounds – biochemical, small-molecule microarray, 635/667 nm fluorescence, primary screen (AID 1133). The settings on record: FGF2, fluorescence 635/667, higher = more signal.
Test [7] can be described thus: JC-1 mitochondrial potential readout, lung cancer cells – cell-based, A549, JC-1 fluorescence, basal, 24 h, 100 nL, profiling panel (AID 1138).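 Also: A549 lung adenocarcinoma cells under basal conditions with no added stimulus; test concentration not given here.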 The settings on record: higher = more signal.
The test system of a further test is Lefty1. The experiment in a line: Lefty1 protein binding to printed compounds – biochemical, small-molecule microarray, 635/667 nm fluorescence, primary screen (AID 1139). As to conditions: fluorescence 635/667, higher = more signal.
For test [8], the system named is wheat germ agglutinin (Triticum aestivum), Alexa647-labelled. The experiment in a line: Alexa647-WGA lectin binding to printed small molecules – biochemical, small-molecule microarray, 635/667 nm fluorescence, artefact control for SMM control-protein annotation, profiling panel (AID 1140).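 Also: score merges 667 nm feature emission with signal to noise over triplicate slides.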 The settings on record: WGA-A647 binding, 635 nm fluorescence, higher = more signal.

Test [9] addresses Luciferin 4-monooxygenase (Photinus pyralis) (UniProt P08659). The experiment in a line: inhibition of purified Photinus pyralis luciferase – biochemical, luminescence, purified enzyme, 2006 set, primary screen (AID 1141).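 Also: cell-free assay with purified firefly luciferase at 100 ng per well in PBS; test concentration not given here.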 As to conditions: purified firefly luciferase, SteadyGlo luminescence, 30 min; higher = more signal, called active from +8 up or from −8 down.
In test [10] the test system is Wnt5a (protein binding on small-molecule microarray). The experiment in a line: small molecules binding Wnt5a protein – biophysical, small-molecule microarray, 635/667 nm fluorescence, primary screen (AID 1142).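 Also: fluorescence read at 667 nm with signal to noise per printed feature.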 The settings on record: 635 nm fluorescence, higher = more signal.
Test [11] can be described thus: ATP-based viability of Huh7 replicon cells – cell-based, CellTiter-Glo luminescence, basal, 48 h, cytotoxicity control for HCV replication inhibitor project, primary screen (AID 1143).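 Also: Huh7 hepatoma cells carrying a hepatitis C replication reporter with no stimulus; test concentration not given here.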 As to conditions: higher = more signal, called active from +8 up or from −8 down. In general terms: A replicon is a self-replicating genome or part of one, used to study replication in cells.

Test [12] is described as follows: Pseudomonas biofilm growth suppression – PAO1 strain, BacTiter-Glo luminescence, LB-PBS, primary screen (AID 1144). As to conditions: P. aeruginosa PAO1 biofilm, 12 h, higher = more signal.
A short description of test [13]: basal CRE-LacZ reporter activity in PC12 – cell-based, unstimulated, primary screen (AID 1145). The settings on record: no forskolin, luminescence, 4.5 h, higher = more signal, called active from +8 up or from −8 down.
Test [14] can be described thus: forskolin-driven CRE-LacZ activity in PC12 – cell-based, CRE-LacZ reporter, forskolin-stimulated, primary screen (AID 1146).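 Also: PC12 cells with 6xCRE LacZ reporter stimulated by forskolin 10 µM; beta-galactosidase reporter signal reflecting CREB driven transcription.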 The settings on record: luminescence, 4.5 h, higher = more signal, called active from +8 up or from −8 down.
Test [15] deals with Streptavidin (Streptomyces avidinii) (UniProt P22629). The experiment in a line: compounds binding control protein streptavidin – biophysical, small-molecule microarray, 635/667 nm fluorescence, artefact control for SMM compound annotation, primary screen (AID 1147).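 Also: signal reflects streptavidin binding to arrayed compounds as a control protein.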 As to conditions: higher = more signal.
Test [16] can be described thus: probe aInhba binding on compound microarray – biochemical, small-molecule microarray, 635/667 nm fluorescence, primary screen (AID 1148).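 Also: score merges 667nm spot fluorescence with signal-to-noise for antibody binding to printed compounds.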 As to conditions: higher = more signal.
Test [17] deals with Torsin-1A (Homo sapiens) (UniProt O14656). The experiment in a line: TOR1A wild-type binding on microarray – cell lysate, small-molecule microarray, lysate, 635/667 nm, primary screen (AID 1149). The settings on record: COS7 hTOR1A-WT lysate, 635 nm fluorescence, higher = more signal.
Test [18] has the same target. The experiment in a line: torsin A mutant lysate binding on microarrays – cell lysate, small-molecule microarray, COS7 lysate, 635/667 nm fluorescence, primary screen (AID 1150).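 Also: score pools 667 nm emission and signal to noise measuring lysate protein binding.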 As to conditions: COS7 hTOR1A mutant lysate, 635 nm fluorescence, higher = more signal.
The subject of test [19] is Sonic hedgehog protein (Shh). The experiment in a line: Sonic hedgehog microarray binding compounds – biochemical, small-molecule microarray, 635/667 nm fluorescence, primary screen (AID 1151).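 Also: Shh protein binding to compounds spotted on small-molecule microarray slides; score combines spot fluorescence intensity with signal-to-noise across triplicate slides.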 As to conditions: 635 nm fluorescence, higher = more signal.

Sequence of Streptavidin (Streptomyces avidinii) (P22629 whole entry, looked up): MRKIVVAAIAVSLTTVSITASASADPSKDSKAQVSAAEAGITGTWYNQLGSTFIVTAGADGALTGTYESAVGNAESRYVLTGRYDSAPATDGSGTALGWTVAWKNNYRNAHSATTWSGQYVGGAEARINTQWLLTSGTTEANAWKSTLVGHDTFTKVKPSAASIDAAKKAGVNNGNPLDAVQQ
Sequence of Luciferin 4-monooxygenase (Photinus pyralis) (P08659 whole entry, looked up): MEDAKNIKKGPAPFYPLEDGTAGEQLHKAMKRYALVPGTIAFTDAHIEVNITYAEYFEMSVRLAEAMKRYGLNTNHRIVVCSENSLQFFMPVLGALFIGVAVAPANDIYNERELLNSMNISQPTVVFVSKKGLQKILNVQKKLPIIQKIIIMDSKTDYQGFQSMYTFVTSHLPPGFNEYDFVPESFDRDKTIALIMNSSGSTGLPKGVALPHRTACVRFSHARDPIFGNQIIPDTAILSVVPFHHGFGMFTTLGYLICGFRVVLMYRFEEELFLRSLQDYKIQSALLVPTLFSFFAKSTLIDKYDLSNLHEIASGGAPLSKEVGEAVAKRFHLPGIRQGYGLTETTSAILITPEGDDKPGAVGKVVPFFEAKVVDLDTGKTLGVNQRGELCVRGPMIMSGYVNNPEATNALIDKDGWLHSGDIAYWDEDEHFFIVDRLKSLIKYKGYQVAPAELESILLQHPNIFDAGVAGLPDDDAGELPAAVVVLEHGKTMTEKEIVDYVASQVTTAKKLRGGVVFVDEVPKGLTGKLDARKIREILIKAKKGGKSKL
Sequence of Fibroblast growth factor 2 (Homo sapiens) (P09038 whole entry, looked up): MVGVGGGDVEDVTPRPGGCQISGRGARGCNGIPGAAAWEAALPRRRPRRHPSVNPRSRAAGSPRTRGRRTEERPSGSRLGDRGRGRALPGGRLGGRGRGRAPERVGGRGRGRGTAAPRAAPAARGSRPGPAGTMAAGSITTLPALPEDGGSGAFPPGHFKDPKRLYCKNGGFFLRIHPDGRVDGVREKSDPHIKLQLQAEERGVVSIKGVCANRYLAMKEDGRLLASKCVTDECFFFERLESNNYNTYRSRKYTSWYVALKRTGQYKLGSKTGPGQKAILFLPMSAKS
Sequence of Follistatin (Homo sapiens) (P19883 whole entry, looked up): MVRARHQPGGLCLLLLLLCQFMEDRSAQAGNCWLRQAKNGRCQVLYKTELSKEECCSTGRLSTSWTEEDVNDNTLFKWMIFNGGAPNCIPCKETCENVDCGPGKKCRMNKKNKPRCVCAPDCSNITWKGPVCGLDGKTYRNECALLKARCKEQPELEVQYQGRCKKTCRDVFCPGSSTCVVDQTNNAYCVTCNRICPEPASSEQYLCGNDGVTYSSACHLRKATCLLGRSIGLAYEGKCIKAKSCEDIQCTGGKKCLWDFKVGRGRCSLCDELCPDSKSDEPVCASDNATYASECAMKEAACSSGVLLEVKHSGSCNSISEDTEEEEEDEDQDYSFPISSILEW
Sequence of Focal adhesion kinase 1 (Homo sapiens) (Q05397 whole entry, looked up): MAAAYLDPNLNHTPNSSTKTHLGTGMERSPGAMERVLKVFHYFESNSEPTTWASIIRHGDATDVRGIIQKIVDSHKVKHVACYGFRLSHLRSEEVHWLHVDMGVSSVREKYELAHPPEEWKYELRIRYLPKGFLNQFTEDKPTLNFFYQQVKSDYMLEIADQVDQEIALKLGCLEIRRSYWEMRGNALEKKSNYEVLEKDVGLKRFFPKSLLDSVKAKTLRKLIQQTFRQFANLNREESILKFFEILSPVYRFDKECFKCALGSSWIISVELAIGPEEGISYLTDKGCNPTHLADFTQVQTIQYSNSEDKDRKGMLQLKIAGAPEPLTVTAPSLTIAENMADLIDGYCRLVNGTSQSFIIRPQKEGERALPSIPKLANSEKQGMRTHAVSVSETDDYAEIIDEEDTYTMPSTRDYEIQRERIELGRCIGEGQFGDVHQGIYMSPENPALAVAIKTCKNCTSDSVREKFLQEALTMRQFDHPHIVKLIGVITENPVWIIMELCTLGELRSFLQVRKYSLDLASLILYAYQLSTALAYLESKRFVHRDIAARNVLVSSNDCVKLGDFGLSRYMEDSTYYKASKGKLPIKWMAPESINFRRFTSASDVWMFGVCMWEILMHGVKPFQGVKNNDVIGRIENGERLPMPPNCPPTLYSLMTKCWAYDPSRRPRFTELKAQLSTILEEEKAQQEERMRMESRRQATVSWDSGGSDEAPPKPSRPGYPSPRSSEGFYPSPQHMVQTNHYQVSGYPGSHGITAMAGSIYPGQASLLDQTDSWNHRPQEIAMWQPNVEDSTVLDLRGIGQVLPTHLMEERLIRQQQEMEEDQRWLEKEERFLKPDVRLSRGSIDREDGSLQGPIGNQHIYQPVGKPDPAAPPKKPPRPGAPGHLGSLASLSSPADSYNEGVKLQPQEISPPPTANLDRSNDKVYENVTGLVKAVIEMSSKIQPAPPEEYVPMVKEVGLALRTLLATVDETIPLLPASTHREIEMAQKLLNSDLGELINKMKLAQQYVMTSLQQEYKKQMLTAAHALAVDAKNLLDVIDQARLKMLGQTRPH
Sequence of Torsin-1A (Homo sapiens) (O14656 whole entry, looked up): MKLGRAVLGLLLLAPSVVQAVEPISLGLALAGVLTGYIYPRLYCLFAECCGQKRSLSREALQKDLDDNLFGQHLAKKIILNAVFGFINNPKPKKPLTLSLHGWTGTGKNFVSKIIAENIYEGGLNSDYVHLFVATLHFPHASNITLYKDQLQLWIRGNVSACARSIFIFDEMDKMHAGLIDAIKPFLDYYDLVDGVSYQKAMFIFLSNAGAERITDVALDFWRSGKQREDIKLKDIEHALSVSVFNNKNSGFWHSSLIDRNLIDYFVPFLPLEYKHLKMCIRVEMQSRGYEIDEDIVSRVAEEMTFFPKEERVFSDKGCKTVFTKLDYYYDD

As to `O=C1c2ccccc2[C@](Cc2ccccc2I)(C(=O)NCc2ccccc2)[C@H](c2ccc(CO)cc2)N1C1CCCCC1`, the composite z-score in test [1] stood at 2.68; in test [2] it was 1.2; in test [3] it was 0.699; in [4], 0.945; in test [5], 1.54; in test [6], 1.93. Also, the composite z-score in the test on Lefty1 is 1.42; in [8] it was 1.04; in test [10], 0.52; in [15] it was 1.71; in [16] it was 0.295; in the test with Torsin-1A (Homo sapiens) [17] it was 0.326. Further, the results for the composite z-score (with Torsin-1A (Homo sapiens) [18]; in test [19]) were 0.489 and 1.75, respectively. Also, the z-score was -0.0853 in test [7]; -0.0828 (inactive) in test [9]; -4.84 (inactive) in test [11]; -0.479 (inactive) in test [12]; 0.0655 (inactive) in test [13]; -0.183 (inactive) in test [14].

Regarding `C[C@]1(C(=O)O)c2ccccc2C(=O)N(Cc2ccccc2)[C@H]1c1ccc(CO)cc1`, the composite z-score is -1.17 in test [1]; -2.07 in test [2]; 0.343 in [3]; -2.48 in [4]; -0.828 in test [5]; -1.33 in test [6]. In addition, the composite z-score in the test on Lefty1 is -2.05; in test [8], -1.37; in test [10] it was -0.326; in test [15] it was -0.867; in test [16], -0.176; in the test with Torsin-1A (Homo sapiens) [17], -1.06. The composite z-score is -0.224 with Torsin-1A (Homo sapiens) [18] and -1.98 in [19]. In addition, the z-score in test [7] was 0.686; in [9], -0.84 (inactive); in test [11] it was -1.25 (inactive); in [12], 0.461 (inactive); in test [13] it was 0.001 (inactive); in [14] it was -0.301 (inactive).

As to `[N-]=[N+]=NCc1ccccc1C[C@]1(C(=O)NCC(O)CO)N=C(c2ccc(OCCCO)cc2)O[C@H]1c1ccccc1CN=[N+]=[N-]` (stereo not given in full), the composite z-score in test [1] was 2.73; in test [2], 1.2; in test [3] it was 0.116; in test [4], 0.973; in test [5], 1.3; in test [6] it was 0.495. Further, the composite z-score is -0.204 with Lefty1; 0.205 in test [8]; 0.493 in test [10]; 0.661 in test [15]; 0.404 in test [16]; 0.408 with Torsin-1A (Homo sapiens) [17]. The composite z-score with Torsin-1A (Homo sapiens) [18] is 1.09; in test [19], -0.881. Moreover, the z-score is 0.618 in test [7]; -0.0074 (inactive) in [9]; -4.68 (inactive) in test [11]; -0.998 (inactive) in test [12]; 0.447 (inactive) in test [13]; -1.32 (inactive) in test [14].

With `C=CCNC(=O)[C@@H]1[C@H]2C(=O)O[C@H](c3ccccc3)[C@H](c3ccccc3)N2[C@H](c2ccccc2OCCO)[C@@]12C(=O)N(C(=O)OCCOC)c1ccc(C#CC3=CCCCC3)cc12`, the composite z-score in [1] was 1.66; in test [2], 1.19; in test [3], 0.636; in test [4], 0.682; in test [5], 1.01; in test [6], 1.43. Moreover, the composite z-score in the test on Lefty1 is 0.949; in test [8], 0.762; in [10], 0.18; in test [15], 0.497; in [16], -0.146; in the test with Torsin-1A (Homo sapiens) [17] it was 0.458. Moreover, the composite z-score is 0.669 with Torsin-1A (Homo sapiens) [18] and 0.634 in test [19]. Besides, the z-score in test [7] was -0.663; in [9], -1.53 (inactive); in test [11] it was -4.3 (inactive); in [12] it was -0.348 (inactive); in test [13], 0.0614 (inactive); in test [14], -1.49 (inactive).

For the molecule `O=C1NC(=O)C2C1C=CC(C(O)c1c(F)cccc1Cl)N2Nc1ccccn1` (stereo not given), the composite z-score in test [1] is 0.582; in test [2], 0.257; in test [3], 0.202; in [4], 0.776; in test [5], 0.477; in test [6], 0.731. Besides, the composite z-score in the test on Lefty1 is -0.236; in test [8] it was 0.228; in test [10], 0.233; in [15], -0.201; in [16], -0.0195; with Torsin-1A (Homo sapiens) [17], 0.355. Further, the values for the composite z-score (with Torsin-1A (Homo sapiens) [18]; in test [19]) were 0.222 and -0.0146, respectively. The z-score is 0.52 in test [7]; -0.194 (inactive) in test [9]; 0.63 (inactive) in [11]; 0.475 (inactive) in [12]; 0.0535 (inactive) in test [13]; 0.204 (inactive) in test [14].

Values taken from PubChem BioAssay.
